# Data taken from PubChem BioAssay AID1851 (National Center for Advancing Translational Sciences (NCATS), 2009).
# “And” between values parts separate entries of the source, which are not always exact repeats. Equal entries are not always repeated. In all, about 16,000 compounds went through this assay and about 5,800 (36%) were called active. Not shown: some 23% with an inconclusive outcome. Calls come from the whole dose curve; as a rule, active = well fitted curve in the direction sought with a large enough effect; inconclusive = small, poorly fitted or top-dose-only effect, or effect the other way; inactive = no such curve, though single readings can be large or run the other way. Some of the results follow. More than one record can exist for a structure, and the calls need not agree.
# Biological target: Cytochrome P450 2C19 (Homo sapiens) (UniProt P33261)
# Test: Cytochrome panel assay with activity outcomes
# Conditions: recombinant CYP, pro-luciferin dealkylation, luminescence, p450-cyp2c19; series mostly up to 57.1 µM
# % is set by controls: 0 for no effect and ±100 for the full control effect.
# Chain of Cytochrome P450 2C19 (Homo sapiens) (P33261 whole entry, looked up): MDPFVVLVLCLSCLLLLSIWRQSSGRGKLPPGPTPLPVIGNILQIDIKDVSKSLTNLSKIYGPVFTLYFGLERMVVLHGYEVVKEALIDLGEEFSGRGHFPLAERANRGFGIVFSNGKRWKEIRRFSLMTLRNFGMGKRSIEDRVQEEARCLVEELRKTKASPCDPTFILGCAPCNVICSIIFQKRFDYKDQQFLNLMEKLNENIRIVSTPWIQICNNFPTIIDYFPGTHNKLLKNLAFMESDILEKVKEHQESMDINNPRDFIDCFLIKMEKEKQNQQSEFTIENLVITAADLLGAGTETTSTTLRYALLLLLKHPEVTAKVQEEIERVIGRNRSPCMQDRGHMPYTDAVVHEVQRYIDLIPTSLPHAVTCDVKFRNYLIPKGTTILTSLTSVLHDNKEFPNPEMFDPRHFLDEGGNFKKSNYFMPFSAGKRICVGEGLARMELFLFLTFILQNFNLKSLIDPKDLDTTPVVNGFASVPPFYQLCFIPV
SMILES,AC50,"activity, negative = inhibition"
Cc1ccc(CNC(=O)C2CCC(=O)N2C2CCCCC2)cc1 (stereo unspecified),3.16 µM (active),
COc1cc(=O)n2c(n1)SCCC2,inactive,
Cc1ncc([N+](=O)[O-])n1CCO,inactive,
Cc1sc(NC(=O)c2ccco2)c(C(c2ccncc2)N2CCOCC2)c1C (stereo unspecified),10 µM (active),
O=C1NC(=O)C(c2ccccc2[N+](=O)[O-])=C1Nc1ccc(O)c(Cl)c1,inactive,
O=C=Nc1ccc(Cc2ccc(N=C=O)cc2)cc1 (tested in a mixture with another compound),,-1.1% [at 11.4 µM] (inactive)
OCCN=c1cc(-c2ccccc2)oc2ccc(Cl)cc12,1.58 µM (active),
CC(C)(C)c1cc2c(O)c(c1)Cc1cc(C(C)(C)C)cc(c1O)Cc1cc(C(C)(C)C)cc(c1O)Cc1cc(C(C)(C)C)cc(c1O)Cc1cc(C(C)(C)C)cc(c1O)Cc1cc(C(C)(C)C)cc(c1O)Cc1cc(C(C)(C)C)cc(c1O)Cc1cc(C(C)(C)C)cc(c1O)C2,,-8.28% [at 11.4 µM] (inactive)
CC(=O)[C@H]1CC[C@@H]2[C@H]3CC=C4C[C@@H](O)CC[C@]4(C)[C@H]3CC[C@]12C,inactive,
Cc1c(C=O)c2ccccn2c1C(=O)c1ccncc1,1.78 µM (active),
COc1ncc2nc(-c3cc(F)cc(F)c3)c(=O)n(C3CC3)c2n1,inactive,
CN1CCN(c2ccc([N+](=O)[O-])cc2NC(=O)c2ccccc2Cl)CC1,inactive,
CC(=O)CSc1nnc(Cc2ccc([N+](=O)[O-])cc2)o1,7.08 µM (active),
O=C1CC(=Nc2ccccc2)NN1c1ccccc1,5.62 µM (active),
O=C(CSc1nnc2sc3ccccc3n12)NCc1ccco1,10 µM (active),
N=C(N)SCCc1cnc[nH]1,inactive,
O=C(O)COC(=O)Cc1ccccc1Nc1c(Cl)cccc1Cl,,22.1% [at 25.6 µM] (inactive)
CCCCCCCCCCCC1=C(O)C(=O)C=C(O)C1=O,inactive,
CN(C)CCCN1c2ccc3ccccc3c2Sc2cccc(Cl)c21,5.01 µM (active),
Cc1ccc(C(C(=O)NC2CCCCC2)N(CC2CCCO2)C(=O)CNC(=O)c2cccs2)cc1 (stereo unspecified),10 µM (active),
COc1ccc2c(=O)c(-c3ccccc3C)c(C)oc2c1,20 µM (active),
CCOc1c(OC(C)=O)ccc(/C=C/c2ccc3cccc(OC(C)=O)c3n2)c1[N+](=O)[O-],10 µM (active),
N#C/C(=C\NC(=S)c1ccncc1)c1nc2ccccc2s1,,-29.2% [at 11.4 µM] (inactive)
C=C(C)C1Cc2nc(N)nc(C)c2C1 (stereo unspecified),inactive,

SMILES,AC50,"activity, negative = inhibition"
COc1ccc(Oc2ncc3nc(-c4ccc(Cl)cc4)c(=O)n(C)c3n2)cc1,inactive,
COc1ccc(Oc2ncc3nc(-c4cccs4)c(=O)n(Cc4cccc(OC)c4)c3n2)cc1,inactive,
CCN(c1ccccc1)c1cc(NC)[n+](C)c(C)n1,inactive,
COc1ccc(C(=O)N/N=C2/C(=O)c3c(C)cc(C)cc3CC2(C)C)cc1,3.98 µM (active),
COCCN1C(=O)c2ccccc2C(C(=O)Nc2ccc3c(c2)OCCO3)C1c1ccc(F)cc1 (stereo unspecified),28.2 µM (active),
CC(=O)NCCNc1cc(-c2ccccc2C)ncn1,inactive,
CC1(C)SC(=S)N(Cc2ccc3c(c2)OCO3)C1N(O)C(=O)NC1CCCCC1 (stereo unspecified),3.55 µM (active),
N#Cc1cccc(-c2nc(NCc3ccccc3)c3ccccc3n2)c1,6.31 µM (active),
C=CCSc1ccsc1C(=O)O,inactive,
CCOc1cc(/C=C2/NC(=O)N(CC(=O)Nc3cccc(C)c3)C2=O)ccc1OC,inactive,
CN(Cc1ccco1)c1nc(-c2ccc3c(c2)OCO3)nc2ccccc12,7.94 µM (active),
CCCCCCc1c(C[C@H](N)C(=O)O)o[nH]c1=O,inactive,
O=c1cnc2cnc(Oc3cccc(Cl)c3)nc2n1C1CC1,15.8 µM (active),
Fc1ccc(Cn2c(SCc3ccc(F)c(C(F)(F)F)c3)nnc2C(F)(F)F)cc1,2.82 µM (active),
COc1ccc(C(=O)NC2(C(F)(F)F)C(=O)Nc3c2c(=O)[nH]c(=O)n3CCc2ccc(OC)c(OC)c2)cc1 (stereo unspecified),inactive,
COc1ccccc1/C=N/NC(=O)CC(=O)Nc1ccc(Cl)c(Cl)c1,11.2 µM (active),
CCOc1ccc(NC(=O)c2ccc(Br)o2)c([N+](=O)[O-])c1,inactive,
COc1ccc(NC(=O)N2CC3(CCN(C(=O)c4cnccn4)CC3)C2)cc1,inactive,
C[C@@H](CNC(N)=O)NC(N)=O,,25.4% [at 11.4 µM] (inactive)
COc1ccc(C(NC(=O)c2ccc(-c3ccccc3)cc2)c2ccccc2)cc1 (stereo unspecified),inactive,
COc1cc(CNn2nnnc2N)ccc1OCc1c(Cl)cccc1Cl,2.51 µM (active),
CC(=O)Nc1ccc(S(=O)(=O)N2CCN(c3nc(NC4CCCC4)c4ccccc4n3)CC2)cc1,7.08 µM (active),
O=C(O)c1ccccc1N[C@H](c1ccccc1)c1ccc2cccnc2c1O,3.98 µM (active),
CC1=C(\C=C/C(C)=C/C=C\C(C)=C\C(=O)O)C(C)(C)CCC1,5.01 µM (active),

SMILES,AC50,"activity, negative = inhibition"
COc1ccc(C(=O)N2CC3(CC(c4cccc([N+](=O)[O-])c4)=NO3)C[C@H]2C(=O)NCC(N)=O)cc1 (stereo partly specified),inactive,
COCCn1c(C)cc(C2=NNC(=Nc3ccc(F)cc3)SC2)c1C,6.31 µM (active),
N[C@H](CCC(=O)NCC(=O)O)C(=O)O,inactive,
O=C1c2ccccc2NC(c2ccc(F)cc2)N1Cc1ccco1 (stereo unspecified),3.55 µM (active),
Cc1nc2cnc(N3CCOCC3)nc2n(C)c1=O,inactive,
CN1C(C(=O)Nc2ccccn2)=C(O)c2ccccc2S1(=O)=O,inactive and 6.31 µM (active),
O=C(NNS(=O)(=O)c1ccc(Cl)cc1)C1CCN(Cc2ccccc2)CC1,inactive,
COc1cccc(-c2cc(=O)c3ccccc3o2)c1N,6.31 µM (active),
O=c1[nH]c(SCc2ccccc2[N+](=O)[O-])nc2nc[nH]c12,,23.8% [at 11.4 µM] (inactive)
C[N+]1(C)CCc2cc3c(cc2[C@@H]1[C@@H]1C(=O)Oc2c1ccc1c2OCO1)OCO3,inactive,
CCOC(=O)NCc1ccc2c(c1)cc(C)n2C,15.8 µM (active),
NS(=O)(=O)c1ccc(NCc2cnc3ccccc3n2)cc1,,20.6% [at 11.4 µM] (inactive)
COc1ccc([C@@H](Nc2ncccn2)c2cc3c(cc2O)OCO3)cc1,0.316 µM (active),
CC[C@H](C)[C@@H]1O[C@]2(CC[C@@H]1C)C[C@H]1C[C@H](CC=C(C)[C@@H](O[C@@H]3C[C@H](OC)[C@H](O[C@@H]4C[C@H](OC)[C@H](O)[C@H](C)O4)[C@H](C)O3)[C@@H](C)C=CC=C3CO[C@@H]4[C@@H](O)C(C)=C[C@@H](C(=O)O1)[C@]34O)O2,,33.6% [at 25.6 µM] (inactive)
COc1ccc2oc(-c3ccc(C)c(NC(=O)CSc4ccc(Cl)cc4)c3)nc2c1,0.562 µM (active),
Clc1cccc(Nc2ncnc3ccc(Br)cc23)c1,5.01 µM (active),
CC(=O)O[C@@H](C)C[N+](C)(C)C,inactive,
C[C@]1(C2CCCC2)Cc2cc(OCC(=O)O)c(Cl)c(Cl)c2C1=O,inactive,
CCCCN(C(=S)Nc1ccccc1)C1CCS(=O)(=O)C1 (stereo unspecified),inactive,
Cc1nn(CC(=O)NCc2ccccc2)c(C)c1[N+](=O)[O-],inactive,
O=c1c(-c2cc(F)cc(F)c2)nc2cnc(N3CCOCC3)nc2n1C1CC1,inactive,
CN(C)c1ccc(C(c2ccc(N(C)C)cc2)c2ccc([N+](=O)[O-])cc2)cc1,,-36.9% [at 11.4 µM] (inactive)
Cn1cnc2c(NCc3ccccc3)nc(NCCO)nc21,inactive,
